High-throughput results: PubChem BioAssay, National Center for Advancing Translational Sciences (NCATS)
The list is not random: actives were taken first. Their share in the collection is about 2.6%.
TRPV1 agonist: HTS Assay for Compounds that Act as Agonists of the Vanilloid Receptor 1. TRPV1-expressing cells, Fluo-8 calcium influx, agonist mode. activation, % at 8.33 µM. actives 0.19% (n = 320,000). AID 540275, 2011; in the data active means activation above about 80%; inconclusive means between about 30% and that limit
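TRPV1-expressing cells were cultured overnight at 35.5C and loaded with Fluo-8 calcium dye for 40 to 90 min at room temperature. After a 10 s baseline, compound was added and calcium influx was read kinetically for 3 min (ex 480/em 520 nm).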
ClpP mod: qHTS Assay for Activators of ClpP. ATP-dependent Clp protease proteolytic subunit (Bacillus subtilis (strain 168)), P80244. purified B. subtilis ClpP, FRET peptide cleavage, 20 min. Potency, µM (doses to about 57.5 µM). actives 1.9% (n = 340,000). AID 651965, 2013; active means well fitted falling curve with a large enough effect; inconclusive means small, poorly fitted or top-dose-only effect; inactive means no such curve, though single readings can be large or run the other way; further: the source files actives as falling curves though it sought activators and does not explain the sign; nearly all actives have a fitted effect of over 65% in size
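ClpP 10 microg/mL final, pH 8 Tris/KCl buffer with BSA, glycerol, Tween-20; compound pinned in; FRET-FV substrate; RT 20 min; Ex320/Em430; ΔFRET vs ADEP 5.8 microM, DMSO, no enzyme.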
TRPV1 potentiator: HTS Assay for Compounds that Act as Potentiators of the Vanilloid Receptor 1; TRPV1-expressing cells, Fluo-8 calcium influx, capsaicin EC20 potentiation; potentiation, % at 8.33 µM; actives 0.02% (n = 320,000); in the data active means potentiation above about 80%; inconclusive means between about 30% and that limit
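Fluo-8 calcium influx in TRPV1-expressing cells, kinetic read (ex 480/em 520 nm). Compound added and read 3 min for agonist activity, followed by capsaicin at EC20 final and 2 min further read for enhancement.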
KCNH2 3.1 block: qHTS for Inhibitors of KCHN2 3.1: Mutant qHTS; U2OS KCNH2 3.1, thallium flux FluxOr; active compounds read low; activity change, % (tested at about 1.8 µM); actives 0.95% (n = 340,000);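 active means maximum activity change below -70%; inconclusive means maximum activity change from -70% to -50%; inactive means maximum activity change above -50%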;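 further: thallium influx rate constant from kinetic fluorescence after stimulation buffer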
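Thallium flux via FluxOr fluorescence (Red40 quencher, 45 min loading) in U2OS cells virally expressing the KCNH2 3.1 isoform (1.77 x 10^8 /mL virus, overnight at 37 C). Rate constants from 2-min kinetic reads post-stimulation, normalised to positive and negative controls.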
KCNH2 WT inh: qHTS for Inhibitors of KCHN2 3.1: Wildtype qHTS. Voltage-gated inwardly rectifying potassium channel KCNH2 (Homo sapiens), Q12809. U2OS, BacMam KCNH2, thallium flux FluxOr; active compounds read low. activity change, % at 1.84 µM. actives 0.37% (n = 340,000);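 active means maximum activity change below -70%; inconclusive means maximum activity change between -70% and -50%; inactive means maximum activity change above -50%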
Target sequence (Q12809 whole entry, looked up): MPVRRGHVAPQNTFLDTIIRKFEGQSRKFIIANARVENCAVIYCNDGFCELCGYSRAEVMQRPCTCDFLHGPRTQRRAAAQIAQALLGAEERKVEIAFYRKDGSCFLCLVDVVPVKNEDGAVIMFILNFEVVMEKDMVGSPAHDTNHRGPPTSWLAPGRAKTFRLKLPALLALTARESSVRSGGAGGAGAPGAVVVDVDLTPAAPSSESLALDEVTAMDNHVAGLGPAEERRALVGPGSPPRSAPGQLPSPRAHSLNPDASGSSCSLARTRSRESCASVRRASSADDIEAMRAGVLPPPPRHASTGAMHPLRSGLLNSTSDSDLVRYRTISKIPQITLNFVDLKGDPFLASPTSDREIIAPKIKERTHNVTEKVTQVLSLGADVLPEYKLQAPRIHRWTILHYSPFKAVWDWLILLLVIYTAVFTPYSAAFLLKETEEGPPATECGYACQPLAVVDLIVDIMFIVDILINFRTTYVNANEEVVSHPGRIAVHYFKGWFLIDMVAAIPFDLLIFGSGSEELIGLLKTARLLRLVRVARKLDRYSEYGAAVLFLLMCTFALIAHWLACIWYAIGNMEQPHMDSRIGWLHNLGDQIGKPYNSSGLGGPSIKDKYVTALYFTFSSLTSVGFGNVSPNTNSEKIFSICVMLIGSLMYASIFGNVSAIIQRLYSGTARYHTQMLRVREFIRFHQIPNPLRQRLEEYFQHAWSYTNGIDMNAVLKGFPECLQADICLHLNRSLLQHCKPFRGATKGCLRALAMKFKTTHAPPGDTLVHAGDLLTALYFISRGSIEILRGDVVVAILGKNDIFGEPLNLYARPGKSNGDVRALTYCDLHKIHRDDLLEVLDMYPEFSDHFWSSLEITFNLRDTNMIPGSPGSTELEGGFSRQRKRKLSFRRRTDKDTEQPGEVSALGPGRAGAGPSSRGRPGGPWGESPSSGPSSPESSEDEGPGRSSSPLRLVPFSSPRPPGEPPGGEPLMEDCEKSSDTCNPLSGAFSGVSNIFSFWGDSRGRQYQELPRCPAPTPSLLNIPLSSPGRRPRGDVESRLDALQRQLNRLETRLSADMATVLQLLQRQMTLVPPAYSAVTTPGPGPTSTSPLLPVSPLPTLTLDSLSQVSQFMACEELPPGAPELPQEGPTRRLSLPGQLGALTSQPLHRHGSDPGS
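U2OS cells transduced with wild-type KCNH2 virus are loaded with FluxOr dye for 45 min, and thallium flux is measured in kinetic reads before and after stimulation buffer. Rate constants are normalized to DMSO controls.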
p53 reactivator: qHTS assay for re-activators of p53 using a Luc reporter. Potency, µM (highest dose often 92.2 µM), usual class: activators. H1299 p53-A138V BP100-luciferase reporter, luminescence, 24 h. actives 0.063% (n = 320,000); active means well fitted activation curve with a large enough effect; inconclusive means small, poorly fitted or top-dose-only effect; inactive means no such curve, though single readings can be large or run the other way; further: nearly all actives have a fitted effect of over 45% in size
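H1299 (p53-null), stable ts p53-A138V + BP100-Luc; 1000 cells/well, Opti-MEM/10% FBS; cpd 4 pt, 1:5; 24 h, 37 deg C, 5% CO2; detection reagent 10 min RT; luminescence.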
Numbers stand for hits; n = inactive; u = inconclusive; x = no result given.

SMILES | TRPV1 agonist | ClpP mod | TRPV1 potentiator | KCNH2 3.1 block | KCNH2 WT inh | p53 reactivator
Cc1ccc2cc3c(nc2c1)N(Cc1ccco1)CC3 | n | 28µM | u | n | n | u
O=C(Nc1ccc(Br)cn1)c1ccc(Br)s1 | u | x | n | n | n | u
O=C(C(=O)N(C1CCCCC1)C1CCCCC1)c1ccccc1 | x | n | x | x | x | x
Cc1nc2c(C)cccn2c1C(=O)c1ccccc1 | n | n | n | -84 | n | n
CCCCCCCCCC[n+]1ccc(/C=C/c2ccc(N(C)C)cc2)c2ccccc21 | x | n | x | x | x | x
COc1ccc(-n2c(=O)c3c4c(sc3n(Cc3ccc(C)cc3C)c2=O)CCC4)c(OC)c1 | x | n | x | x | x | x
O=C(NCCO)c1cccc(-c2cnc3cccnn23)c1 | x | n | x | x | x | x
O=C(N/N=C/c1ccc2cccc(OCc3ccccc3)c2n1)c1ccc(Br)cc1 | n | 4µM | u | n | n | n
CN(C)c1ccc(C=O)cc1[N+](=O)[O-] | x | n | x | x | x | x
CCc1nnc(SC(CC)C(=O)NCCOC)c2cc3occc3n12 (configuration not stated) | x | n | x | x | x | x
COc1ccc(-c2nc(-c3ccccc3)c(-c3cccs3)[nH]2)cc1OC | n | 28µM | n | n | n | n
CC(=O)N1CCC2(CC1)C/C(=N\NC(=S)Nc1ccccc1C)c1cc(O)ccc1O2 | n | n | n | n | n | n
c1ccc(-c2cnc(-c3cccnc3)o2)cc1 | n | u | n | n | n | 25.1µM
CCc1ccc(CNc2ccc3c(c2)ncn3C)cc1 | n | 28µM | n | n | n | u
CC[N+](C)(C(=O)O)/C(=C\c1ccccc1)c1ccnc2ccccc12 (configuration not stated) | x | n | x | x | x | x
CCc1nc(-c2cc3ccc(C)cc3[nH]c2=O)no1 | n | 14µM | n | n | n | n
COc1ccc(-c2cc(C(=O)OC3CCOC3=O)c3ccccc3n2)cc1 (configuration not stated) | n | 25.1µM | n | n | n | n
COc1ccc(C(c2c(O)cc(C)n(Cc3ccco3)c2=O)N2CCN(c3ccccc3)CC2)cc1 (configuration not stated) | x | n | x | x | x | x
O=C(CSc1ccc(Cl)cc1)Nc1ccc(N2CCN(C(=O)c3ccc(Cl)cc3)CC2)cc1 | n | n | n | -89 | -133 | n
COc1ccc(-c2nc(-c3ccccc3)nc(Cl)c2C#N)cc1 | x | 32µM | x | n | n | n
COc1ccc(C)cc1NC(=O)C(OC(=O)c1cnc(C)cn1)c1ccccc1 (configuration not stated) | n | n | n | n | n | n
O=S1(=O)CC(O)C(O)CS1 (configuration not stated) | x | n | x | x | x | x
CCN(CC)c1ccc(/C=N/NC(=O)c2nnn(-c3nonc3N)c2CN(C)C2CCCCC2)cc1 | x | n | x | -88 | n | x
CC(C)C(NC(=O)c1ccc(C(C)(C)C)cc1)C(=O)N1CCCC1 (configuration not stated) | n | x | u | n | n | n
Cc1ccc(OCC(=O)Nc2ccc(-c3nc4ncccc4o3)cc2)c(C)c1 | n | 25µM | u | n | n | n
SMILES | TRPV1 agonist | ClpP mod | TRPV1 potentiator | KCNH2 3.1 block | KCNH2 WT inh | p53 reactivator
O=C(Nc1ccc(F)cc1)N1CCCN(c2nccc(C(F)(F)F)n2)CC1 | u | n | n | n | n | n
Cc1ccc(S(=O)(=O)N2CCN(c3nc(-c4cscn4)nc4ccccc34)CC2)cc1 | x | n | x | x | x | x
COc1ccc(CC(=O)N/N=C(\C)c2cccc(NC(=O)C3CC3)c2)cc1 | n | n | n | n | n | x
O=C(Nc1cccc(F)c1)C1CCN(C(=O)c2ccc(Cl)cc2)CC1 | n | 25µM | n | n | n | n
COc1ccc(-c2nc3ccccc3s2)cc1O | n | n | n | n | n | n
COC(=O)C1=C(C(=O)OC)[C@@H]2Nc3ccccc3[C@@]23C[C@@H](C(=O)OC)N(C(=O)c2cccs2)C3=N1 | x | n | x | n | n | x
